What all share (test): DAPPL (digital affinity profiling via proximity ligation, sequencing); 10 mM Tris-HCl pH 7.5, 50 mM NaCl, 1 mM DTT, 4% glycerol, room temperature, 30 min; GST-TFs on glutathione beads, 16-mer random dsDNA library, 0.1% formaldehyde crosslink after washing; high values mean tight binding
One test concerns the target T1, FEV (Homo sapiens, UniProt Q99581 1-238).
T1 sequence: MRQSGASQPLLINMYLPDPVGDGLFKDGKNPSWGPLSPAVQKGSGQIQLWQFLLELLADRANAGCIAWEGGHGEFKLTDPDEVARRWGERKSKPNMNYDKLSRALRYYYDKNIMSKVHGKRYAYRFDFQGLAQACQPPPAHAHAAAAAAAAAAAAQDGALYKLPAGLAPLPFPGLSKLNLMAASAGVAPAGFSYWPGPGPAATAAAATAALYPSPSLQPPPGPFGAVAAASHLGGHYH
The settings on record: protein: recombinant; tags: N-terminal GST; dsDNA, one strand shown. A digest of the protocol: (§1)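 Pools of DNA-barcoded human transcription factors, expressed in yeast as GST fusions on glutathione beads and combined with a tag-only sample, were incubated with 200 nmole of a 16-mer random double-stranded DNA library. Incubation took 30 min at room temperature in Tris/NaCl/DTT/glycerol buffer and was followed by washing, 0.1% formaldehyde crosslinking, proximity ligation (BsaI/T4 ligase, 1 h, 37 °C), PCR amplification and sequencing on an Illumina NextSeq500. Binding signal is the ratio of a hexamer's read frequency for a factor to its frequency for the tag-only sample.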

The target of another test is ETV5 (Homo sapiens, UniProt P41161 1-510). The settings on record: protein: recombinant; tags: N-terminal GST; dsDNA, one strand shown. A digest of the protocol:
as §1

The next test concerns the target HSF1 (Homo sapiens, UniProt Q00613 1-529). The settings on record: protein: recombinant; tags: N-terminal GST; chain copies: 3; dsDNA, one strand shown. The procedure, abridged:
as §1

For the next test, the target named is T2, SPIC (Homo sapiens, UniProt Q8N5J4 1-248).
T2 sequence: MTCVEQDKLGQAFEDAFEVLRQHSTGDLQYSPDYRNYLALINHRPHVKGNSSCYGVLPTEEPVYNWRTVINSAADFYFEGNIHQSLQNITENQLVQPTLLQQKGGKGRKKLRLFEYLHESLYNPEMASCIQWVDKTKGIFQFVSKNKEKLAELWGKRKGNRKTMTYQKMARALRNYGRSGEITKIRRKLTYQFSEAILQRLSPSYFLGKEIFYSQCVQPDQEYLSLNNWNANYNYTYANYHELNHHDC
The settings on record: protein: recombinant; tags: N-terminal GST; dsDNA, one strand shown. The procedure, abridged:
as §1

In a further test the target is ELF4 (Homo sapiens, UniProt Q99607 1-663). The settings on record: protein: recombinant; tags: N-terminal GST; dsDNA, one strand shown. The procedure, abridged:
as §1

In a further test the target is T3, ELK4 (Homo sapiens, UniProt P28324-2 1-405).
T3 sequence: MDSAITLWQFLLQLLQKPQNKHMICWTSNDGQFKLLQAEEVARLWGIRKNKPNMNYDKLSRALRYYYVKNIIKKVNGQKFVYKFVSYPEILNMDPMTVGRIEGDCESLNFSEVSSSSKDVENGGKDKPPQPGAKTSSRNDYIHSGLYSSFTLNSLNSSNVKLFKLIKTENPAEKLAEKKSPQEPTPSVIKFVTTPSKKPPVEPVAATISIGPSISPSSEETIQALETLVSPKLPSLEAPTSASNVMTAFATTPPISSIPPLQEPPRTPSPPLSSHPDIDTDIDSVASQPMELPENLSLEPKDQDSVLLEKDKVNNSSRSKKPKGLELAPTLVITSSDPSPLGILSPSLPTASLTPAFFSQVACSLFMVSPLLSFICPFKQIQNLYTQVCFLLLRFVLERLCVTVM
The following applies: protein: recombinant; tags: N-terminal GST; dsDNA, one strand shown. The procedure, abridged:
as §1

A further test addresses T4, ETV2 (Homo sapiens, UniProt O00321 1-342).
T4 sequence: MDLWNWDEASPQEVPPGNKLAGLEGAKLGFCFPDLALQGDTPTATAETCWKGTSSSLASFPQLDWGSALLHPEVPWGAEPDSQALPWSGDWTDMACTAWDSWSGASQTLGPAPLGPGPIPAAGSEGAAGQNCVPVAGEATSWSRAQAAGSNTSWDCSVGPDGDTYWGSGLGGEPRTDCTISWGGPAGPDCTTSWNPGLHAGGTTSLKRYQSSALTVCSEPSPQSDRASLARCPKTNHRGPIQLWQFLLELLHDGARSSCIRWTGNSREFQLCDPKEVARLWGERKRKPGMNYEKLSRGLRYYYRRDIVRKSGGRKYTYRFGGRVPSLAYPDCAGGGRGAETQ
The settings on record: protein: recombinant; tags: N-terminal GST; dsDNA, one strand shown. The procedure, abridged: as §1

In a further test the target is T5, ELF3 (Homo sapiens, UniProt P78545 1-371).
T5 sequence: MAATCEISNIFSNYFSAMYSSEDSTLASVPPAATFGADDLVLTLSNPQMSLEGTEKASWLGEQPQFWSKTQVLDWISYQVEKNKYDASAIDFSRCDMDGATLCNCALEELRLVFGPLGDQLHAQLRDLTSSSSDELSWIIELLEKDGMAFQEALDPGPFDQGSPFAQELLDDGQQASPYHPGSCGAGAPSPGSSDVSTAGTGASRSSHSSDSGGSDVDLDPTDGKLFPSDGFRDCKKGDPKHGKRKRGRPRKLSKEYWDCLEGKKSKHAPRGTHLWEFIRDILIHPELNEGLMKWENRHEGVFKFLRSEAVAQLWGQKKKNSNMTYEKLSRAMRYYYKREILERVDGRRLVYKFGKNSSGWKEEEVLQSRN
The settings on record: protein: recombinant; tags: N-terminal GST; dsDNA, one strand shown. A digest of the protocol:
as §1

Another test deals with CRX (Homo sapiens, UniProt O43186 1-299). The settings on record: protein: recombinant; tags: N-terminal GST; dsDNA, one strand shown. The procedure, abridged: as §1
Sequence of CRX (O43186 whole entry): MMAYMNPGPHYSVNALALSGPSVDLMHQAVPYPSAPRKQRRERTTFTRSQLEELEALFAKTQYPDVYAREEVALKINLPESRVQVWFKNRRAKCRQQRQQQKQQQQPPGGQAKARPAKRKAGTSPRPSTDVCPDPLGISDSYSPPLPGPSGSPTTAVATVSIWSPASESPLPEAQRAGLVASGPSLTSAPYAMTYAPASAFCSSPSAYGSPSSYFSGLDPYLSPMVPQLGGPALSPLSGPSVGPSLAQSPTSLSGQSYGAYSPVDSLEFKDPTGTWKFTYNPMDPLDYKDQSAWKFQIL
The target of another test is ETV1 (Homo sapiens, UniProt P50549 1-477). The following applies: protein: recombinant; tags: N-terminal GST; dsDNA, one strand shown. A digest of the protocol:
as §1

A further test deals with T6, ERF (Homo sapiens, UniProt P50548 1-548).
T6 sequence: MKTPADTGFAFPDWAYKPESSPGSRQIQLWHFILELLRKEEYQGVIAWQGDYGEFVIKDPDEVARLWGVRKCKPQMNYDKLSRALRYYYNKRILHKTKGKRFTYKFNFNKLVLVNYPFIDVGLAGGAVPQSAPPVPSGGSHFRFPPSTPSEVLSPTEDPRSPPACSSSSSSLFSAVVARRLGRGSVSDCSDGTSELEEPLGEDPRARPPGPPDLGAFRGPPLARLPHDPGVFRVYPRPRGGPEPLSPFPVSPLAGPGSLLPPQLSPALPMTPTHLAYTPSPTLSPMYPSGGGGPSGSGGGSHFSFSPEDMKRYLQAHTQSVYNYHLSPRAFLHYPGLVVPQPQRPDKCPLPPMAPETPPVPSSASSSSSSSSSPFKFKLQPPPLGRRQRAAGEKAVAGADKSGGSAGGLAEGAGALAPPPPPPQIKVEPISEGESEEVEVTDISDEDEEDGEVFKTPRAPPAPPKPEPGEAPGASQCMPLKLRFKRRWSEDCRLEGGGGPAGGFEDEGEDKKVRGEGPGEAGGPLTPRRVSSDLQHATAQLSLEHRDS
The following applies: protein: recombinant; tags: N-terminal GST; dsDNA, one strand shown. A digest of the protocol:
as §1

For the next test, the target named is T7, ETV3L (Homo sapiens, UniProt Q6ZN32 1-361).
T7 sequence: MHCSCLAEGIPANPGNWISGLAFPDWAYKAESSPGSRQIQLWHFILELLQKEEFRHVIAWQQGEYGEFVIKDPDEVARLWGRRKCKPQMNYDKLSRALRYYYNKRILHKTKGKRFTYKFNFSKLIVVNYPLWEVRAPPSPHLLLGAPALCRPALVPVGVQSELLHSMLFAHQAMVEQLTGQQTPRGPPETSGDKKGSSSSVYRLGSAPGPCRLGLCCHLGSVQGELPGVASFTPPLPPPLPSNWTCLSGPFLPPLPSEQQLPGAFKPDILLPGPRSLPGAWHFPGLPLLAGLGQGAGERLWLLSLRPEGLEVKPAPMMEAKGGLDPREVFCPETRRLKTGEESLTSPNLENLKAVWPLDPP
The following applies: protein: recombinant; tags: N-terminal GST; dsDNA, one strand shown. A digest of the protocol: as §1

The target in another test is T8, ETS2 (Homo sapiens, UniProt P15036 1-469).
T8 sequence: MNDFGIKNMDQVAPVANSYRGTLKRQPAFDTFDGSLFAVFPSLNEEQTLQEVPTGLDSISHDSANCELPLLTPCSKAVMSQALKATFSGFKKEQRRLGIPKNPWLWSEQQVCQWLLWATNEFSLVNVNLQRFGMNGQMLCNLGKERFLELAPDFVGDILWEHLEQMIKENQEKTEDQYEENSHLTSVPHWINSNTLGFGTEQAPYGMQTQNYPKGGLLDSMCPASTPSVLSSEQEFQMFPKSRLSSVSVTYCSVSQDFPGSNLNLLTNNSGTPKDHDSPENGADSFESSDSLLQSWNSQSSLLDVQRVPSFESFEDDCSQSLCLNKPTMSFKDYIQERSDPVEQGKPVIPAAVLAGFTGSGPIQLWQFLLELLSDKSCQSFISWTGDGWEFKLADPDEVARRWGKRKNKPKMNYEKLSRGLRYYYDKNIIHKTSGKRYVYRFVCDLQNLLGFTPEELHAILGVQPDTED
The settings on record: protein: recombinant; tags: N-terminal GST; dsDNA, one strand shown. A digest of the protocol: as §1

The target of another test is T9, SPDEF (Homo sapiens, UniProt O95238 1-335).
T9 sequence: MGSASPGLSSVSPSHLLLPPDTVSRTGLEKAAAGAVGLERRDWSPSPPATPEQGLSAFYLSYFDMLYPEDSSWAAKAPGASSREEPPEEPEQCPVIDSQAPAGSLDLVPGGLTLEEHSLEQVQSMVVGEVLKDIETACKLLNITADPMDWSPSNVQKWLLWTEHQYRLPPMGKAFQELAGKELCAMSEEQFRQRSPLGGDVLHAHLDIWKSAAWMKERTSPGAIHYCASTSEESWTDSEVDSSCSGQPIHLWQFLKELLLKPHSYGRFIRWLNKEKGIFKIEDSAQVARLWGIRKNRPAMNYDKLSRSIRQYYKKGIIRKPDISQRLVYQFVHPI
The following applies: protein: recombinant; tags: N-terminal GST; dsDNA, one strand shown. The procedure, abridged: as §1

Another test deals with T10, ETV7 (Homo sapiens, UniProt Q9Y603 1-341).
T10 sequence: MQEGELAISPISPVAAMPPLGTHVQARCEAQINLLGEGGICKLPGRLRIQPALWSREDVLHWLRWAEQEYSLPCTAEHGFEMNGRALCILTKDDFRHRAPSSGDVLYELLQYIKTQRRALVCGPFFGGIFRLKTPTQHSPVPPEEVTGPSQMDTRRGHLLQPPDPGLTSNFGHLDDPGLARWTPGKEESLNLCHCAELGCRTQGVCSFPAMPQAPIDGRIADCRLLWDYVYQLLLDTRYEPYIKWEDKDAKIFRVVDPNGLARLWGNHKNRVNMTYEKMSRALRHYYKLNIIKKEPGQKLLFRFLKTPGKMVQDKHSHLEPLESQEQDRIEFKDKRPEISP
The following applies: protein: recombinant; tags: N-terminal GST; dsDNA, one strand shown. A digest of the protocol:
as §1

The target in a further test is T11, ELF5 (Homo sapiens, UniProt Q9UKW6-2 1-255).
T11 sequence: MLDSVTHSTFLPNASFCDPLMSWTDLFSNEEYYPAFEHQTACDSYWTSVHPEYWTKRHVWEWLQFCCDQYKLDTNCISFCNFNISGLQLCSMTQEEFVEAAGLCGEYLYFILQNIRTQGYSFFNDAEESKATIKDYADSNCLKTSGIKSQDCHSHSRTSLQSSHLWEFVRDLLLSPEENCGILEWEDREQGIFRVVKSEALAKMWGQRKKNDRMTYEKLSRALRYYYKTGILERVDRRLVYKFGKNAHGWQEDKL
The following applies: protein: recombinant; tags: N-terminal GST; dsDNA, one strand shown. A digest of the protocol:
as §1

The next test deals with T12, ETV3 (Homo sapiens, UniProt P41162-2 1-143).
T12 sequence: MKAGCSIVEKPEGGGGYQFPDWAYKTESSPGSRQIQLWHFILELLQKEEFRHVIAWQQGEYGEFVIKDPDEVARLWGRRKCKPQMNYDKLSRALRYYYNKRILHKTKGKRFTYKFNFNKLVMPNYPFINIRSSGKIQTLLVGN
The following applies: protein: recombinant; tags: N-terminal GST; dsDNA, one strand shown. The procedure, abridged: as §1

The target in another test is ETV6 (Homo sapiens, UniProt P41212 1-452). The following applies: protein: recombinant; tags: N-terminal GST; dsDNA, one strand shown. The procedure, abridged: as §1
Sequence of ETV6 (P41212 whole entry): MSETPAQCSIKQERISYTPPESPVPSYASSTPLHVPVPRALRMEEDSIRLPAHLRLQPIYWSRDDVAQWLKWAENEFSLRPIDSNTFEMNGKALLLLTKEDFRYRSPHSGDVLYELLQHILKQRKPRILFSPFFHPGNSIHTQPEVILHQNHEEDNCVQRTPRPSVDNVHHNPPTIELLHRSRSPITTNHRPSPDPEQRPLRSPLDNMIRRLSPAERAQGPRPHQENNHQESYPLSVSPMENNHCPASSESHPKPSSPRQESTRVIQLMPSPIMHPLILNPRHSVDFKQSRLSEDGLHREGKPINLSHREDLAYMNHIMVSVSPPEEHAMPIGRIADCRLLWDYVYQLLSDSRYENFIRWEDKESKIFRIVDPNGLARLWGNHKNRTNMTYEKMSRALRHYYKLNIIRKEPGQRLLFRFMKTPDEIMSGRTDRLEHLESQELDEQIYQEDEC

Sequence of ETV5 (P41161 whole entry): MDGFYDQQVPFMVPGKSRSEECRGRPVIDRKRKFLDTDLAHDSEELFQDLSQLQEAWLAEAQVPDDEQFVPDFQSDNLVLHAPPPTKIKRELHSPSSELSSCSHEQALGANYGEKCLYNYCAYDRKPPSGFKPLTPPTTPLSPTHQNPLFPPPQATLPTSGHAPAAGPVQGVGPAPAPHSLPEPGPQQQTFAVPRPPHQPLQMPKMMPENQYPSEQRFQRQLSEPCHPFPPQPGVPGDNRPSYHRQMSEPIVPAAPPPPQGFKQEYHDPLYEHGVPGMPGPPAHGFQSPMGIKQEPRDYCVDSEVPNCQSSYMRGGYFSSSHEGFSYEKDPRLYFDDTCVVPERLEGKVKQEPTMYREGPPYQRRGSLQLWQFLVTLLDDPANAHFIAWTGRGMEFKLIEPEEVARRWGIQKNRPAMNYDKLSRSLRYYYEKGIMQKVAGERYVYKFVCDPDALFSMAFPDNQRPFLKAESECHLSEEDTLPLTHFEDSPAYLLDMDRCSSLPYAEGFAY
Sequence of ETV1 (P50549 whole entry): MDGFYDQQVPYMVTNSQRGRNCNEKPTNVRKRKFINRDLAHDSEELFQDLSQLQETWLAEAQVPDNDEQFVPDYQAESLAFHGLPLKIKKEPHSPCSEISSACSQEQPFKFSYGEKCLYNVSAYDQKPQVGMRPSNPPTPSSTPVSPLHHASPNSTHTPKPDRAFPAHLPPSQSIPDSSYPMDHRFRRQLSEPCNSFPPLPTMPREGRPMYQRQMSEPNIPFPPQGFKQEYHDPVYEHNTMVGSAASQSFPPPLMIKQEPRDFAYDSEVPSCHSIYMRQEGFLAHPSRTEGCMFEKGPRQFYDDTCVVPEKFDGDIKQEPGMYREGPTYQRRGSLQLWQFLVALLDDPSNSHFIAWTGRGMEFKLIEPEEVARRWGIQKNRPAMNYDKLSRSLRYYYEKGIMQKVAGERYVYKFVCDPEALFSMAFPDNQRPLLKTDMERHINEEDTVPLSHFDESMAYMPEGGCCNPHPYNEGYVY
Sequence of HSF1 (Q00613 whole entry): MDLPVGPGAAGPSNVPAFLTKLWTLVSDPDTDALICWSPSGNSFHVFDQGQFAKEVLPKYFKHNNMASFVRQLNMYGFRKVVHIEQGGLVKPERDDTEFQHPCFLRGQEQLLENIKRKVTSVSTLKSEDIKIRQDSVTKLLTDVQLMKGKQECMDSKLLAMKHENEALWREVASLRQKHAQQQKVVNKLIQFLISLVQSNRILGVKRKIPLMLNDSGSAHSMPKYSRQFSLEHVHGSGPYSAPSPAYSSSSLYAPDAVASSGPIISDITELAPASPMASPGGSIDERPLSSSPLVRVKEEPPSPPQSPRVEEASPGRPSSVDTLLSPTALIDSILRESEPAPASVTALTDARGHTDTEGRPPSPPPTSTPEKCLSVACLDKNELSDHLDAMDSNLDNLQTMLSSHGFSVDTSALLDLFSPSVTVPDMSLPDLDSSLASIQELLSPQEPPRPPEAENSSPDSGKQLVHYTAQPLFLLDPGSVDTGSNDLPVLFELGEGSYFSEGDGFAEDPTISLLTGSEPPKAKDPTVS
Sequence of ELF4 (Q99607 whole entry): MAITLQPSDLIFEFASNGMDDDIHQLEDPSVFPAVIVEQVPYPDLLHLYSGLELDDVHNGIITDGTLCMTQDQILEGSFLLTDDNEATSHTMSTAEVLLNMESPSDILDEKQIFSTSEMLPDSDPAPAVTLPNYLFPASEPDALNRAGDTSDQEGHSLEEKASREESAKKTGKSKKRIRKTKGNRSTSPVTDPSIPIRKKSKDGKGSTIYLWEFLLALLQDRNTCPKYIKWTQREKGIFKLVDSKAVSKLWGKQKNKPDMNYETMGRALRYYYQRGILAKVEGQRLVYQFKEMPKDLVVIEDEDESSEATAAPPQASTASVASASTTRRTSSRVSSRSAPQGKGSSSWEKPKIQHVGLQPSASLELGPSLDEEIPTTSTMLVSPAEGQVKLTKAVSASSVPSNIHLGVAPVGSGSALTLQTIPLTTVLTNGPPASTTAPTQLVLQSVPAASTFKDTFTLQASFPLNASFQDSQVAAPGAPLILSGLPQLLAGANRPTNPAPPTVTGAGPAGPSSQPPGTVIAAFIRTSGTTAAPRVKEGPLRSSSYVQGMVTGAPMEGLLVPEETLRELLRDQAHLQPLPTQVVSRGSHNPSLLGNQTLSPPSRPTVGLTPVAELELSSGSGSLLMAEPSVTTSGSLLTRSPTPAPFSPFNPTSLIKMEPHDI

Take AATGCT: the binding signal with FEV was 1.2 fold enrichment (6-mer frequency, TF over GST control); in the test with ETV5, 1.27 fold enrichment (6-mer frequency, TF over GST control); with HSF1, 1.29 fold enrichment (6-mer frequency, TF over GST control); in the test with SPIC, 1.24 fold enrichment (6-mer frequency, TF over GST control); in the test with ELF4, 1.25 fold enrichment (6-mer frequency, TF over GST control); in the test with ELK4, 1.3 fold enrichment (6-mer frequency, TF over GST control). The binding signal was 1.3 fold enrichment (6-mer frequency, TF over GST control) with ETV2; 1.21 fold enrichment (6-mer frequency, TF over GST control) in the test with ELF3; 1.26 fold enrichment (6-mer frequency, TF over GST control) with CRX; 1.24 fold enrichment (6-mer frequency, TF over GST control) with ETV1; 1.16 fold enrichment (6-mer frequency, TF over GST control) with ERF; 1.15 fold enrichment (6-mer frequency, TF over GST control) with ETV3L. Moreover, the binding signal with ETS2 is 1.2 fold enrichment (6-mer frequency, TF over GST control); with SPDEF, 1.11 fold enrichment (6-mer frequency, TF over GST control); with ETV7, 1.1 fold enrichment (6-mer frequency, TF over GST control); in the test with ELF5, 1.24 fold enrichment (6-mer frequency, TF over GST control); with ETV3 it was 1.14 fold enrichment (6-mer frequency, TF over GST control); in the test with ETV6, 1.32 fold enrichment (6-mer frequency, TF over GST control).

The values are drawn from PMC7862700, “An all-to-all approach to the identification of sequence-specific readers for epigenetic DNA modifications on cytosine”.
